What all share (assay): NCI-60 one-dose screen, 48 h (100 = growth as untreated, 0 = no growth, -100 = all killed)
For one experiment, the system named is SK-MEL-2 melanoma. The conditions noted are these: 10 µM unless noted.
Another experiment relates to EKVX NSCLC. The conditions noted are these: 10 µM unless noted.
In another experiment the test system is SN12C renal. The conditions noted are these: 10 µM unless noted.
For another experiment, the system named is UO-31 renal. The conditions noted are these: 10 µM unless noted.
The subject of a further experiment is TK-10 renal. The conditions noted are these: 10 µM unless noted.
For a further experiment, the system named is ACHN renal. The conditions noted are these: 10 µM unless noted.
For the next experiment, the system named is CAKI-1 renal. The conditions noted are these: 10 µM unless noted.
The subject of a further experiment is A498 renal. As to conditions: 10 µM.
The test system of a further experiment is HL-60(TB) leukemia. As to conditions: 10 µM unless noted.
The next experiment has as its system CCRF-CEM leukemia. The conditions noted are these: 10 µM unless noted.
For another experiment, the system named is MOLT-4 leukemia. The conditions noted are these: 10 µM unless noted.
In a further experiment the test system is SR leukemia. The conditions noted are these: 10 µM unless noted.
The test system of the next experiment is RPMI-8226 leukemia. As to conditions: 10 µM unless noted.
Another experiment relates to OVCAR-8 ovarian. As to conditions: 10 µM unless noted.
The next experiment deals with OVCAR-5 ovarian. As to conditions: 10 µM unless noted.
In a further experiment the test system is OVCAR-4 ovarian. As to conditions: 10 µM unless noted.
Another experiment concerns SK-OV-3 ovarian. The conditions noted are these: 10 µM unless noted.
A further experiment deals with IGROV1 ovarian. The conditions noted are these: 10 µM unless noted.
For the next experiment, the system named is OVCAR-3 ovarian. The conditions noted are these: 10 µM unless noted.
In the next experiment the test system is HS 578T breast. As to conditions: 10 µM unless noted.

This is part of a sample that, as a whole, favours compounds with a hit. Of some 83,000 tested, about 20% had one in any assay.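 Percent growth is the endpoint: 0 to 100 indicates growth inhibition (40 means 60% inhibition), 0 means no net growth, and negative values indicate cell death.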 Unmarked numbers belong to inactive results. Calls of active or inactive are those of the source. The calls were made as follows: active = growth percent below 10; inactive = the rest.

Regarding `CC[C@H](C)[C@H](NC(=O)c1cccn1C)C(=O)N(C)[C@H](C[C@@H](OC(C)=O)c1nc(C(=O)N[C@@H](Cc2ccccc2)C[C@H](C)C(=O)OC)cs1)C(C)C`, the growth in the experiment with SK-MEL-2 melanoma is 20.4%; with EKVX NSCLC, 54.3%; in the experiment on SN12C renal, 24.2%; in the experiment on UO-31 renal, 38.9%; in the experiment on TK-10 renal, 27.5%; with ACHN renal, 30%. The growth with CAKI-1 renal was 25.1%; in the experiment on A498 renal it was -2.8% (active); in the experiment with HL-60(TB) leukemia, -36.7% (active); in the experiment on CCRF-CEM leukemia, 18.7%; with MOLT-4 leukemia, 16.2%; in the experiment with SR leukemia, 14.4%. Besides, the growth in the experiment on RPMI-8226 leukemia was 18.6%; in the experiment with OVCAR-8 ovarian it was 15.6%; with OVCAR-5 ovarian, 43.5%; in the experiment with OVCAR-4 ovarian, 46.9%; in the experiment with SK-OV-3 ovarian it was 10.8%; in the experiment on IGROV1 ovarian, 23%. Besides, the results for the growth in the experiment with OVCAR-3 ovarian and in the experiment with HS 578T breast were -3.92% (active) and 27%, respectively.
As for `COc1cc(/C=C/[N+](=O)[O-])c([N+](=O)[O-])cc1OC`, the growth is -6.72% (active) in the experiment on SK-MEL-2 melanoma; 65.9% with EKVX NSCLC; 22% in the experiment on SN12C renal; -49.5% (active) in the experiment on UO-31 renal; -18.3% (active) in the experiment on TK-10 renal; -46.4% (active) in the experiment with ACHN renal. Moreover, the growth in the experiment with CAKI-1 renal was -50% (active); in the experiment on A498 renal, 109%; in the experiment with HL-60(TB) leukemia it was -7.54% (active); in the experiment on CCRF-CEM leukemia it was 5.8% (active); in the experiment with MOLT-4 leukemia, 7.83% (active); in the experiment with SR leukemia, 12.6%. Moreover, the growth with RPMI-8226 leukemia is 4.37% (active); in the experiment on OVCAR-8 ovarian, 17%; with OVCAR-5 ovarian it was -3.45% (active); with OVCAR-4 ovarian, 6.43% (active); in the experiment with SK-OV-3 ovarian, 103%; with IGROV1 ovarian, -15.6% (active). In addition, the results for the growth in the experiment on OVCAR-3 ovarian and with HS 578T breast were -91.7% (active) and 11.8%, respectively.
In the case of `C/C(Cc1ccc(Cl)cc1)=C(\c1ccc(OCCN2CCOCC2)cc1)c1ccc(OC(=O)Cc2ccccc2)cc1`, the growth was 84.9% in the experiment on SK-MEL-2 melanoma; 93.3% in the experiment with EKVX NSCLC; 93.8% with SN12C renal; 67.5% in the experiment with UO-31 renal; 86.7% in the experiment with TK-10 renal; 104% with ACHN renal. Moreover, the growth with CAKI-1 renal is 71.6%; in the experiment with A498 renal, 98.6%; in the experiment with HL-60(TB) leukemia, 100%; with CCRF-CEM leukemia, 98.9%; in the experiment with MOLT-4 leukemia it was 94.8%; with SR leukemia, 87.1%. In addition, the growth is 84% in the experiment with RPMI-8226 leukemia; 92% in the experiment on OVCAR-8 ovarian; 91.1% in the experiment on OVCAR-5 ovarian; 101% in the experiment on OVCAR-4 ovarian; 109% in the experiment on SK-OV-3 ovarian; 86.4% in the experiment on IGROV1 ovarian. Moreover, the results for the growth with OVCAR-3 ovarian and with HS 578T breast were 101% and 99.1%, respectively.
With `O=C(Nc1ccncc1F)c1cn(CC2CC2)c2ccccc12`, the growth in the experiment on SK-MEL-2 melanoma is 98.8%; in the experiment on EKVX NSCLC, 89.2%; in the experiment on SN12C renal, 102%; with UO-31 renal, 93.9%; in the experiment on TK-10 renal, 103%; in the experiment on ACHN renal, 108%. Besides, the growth in the experiment with CAKI-1 renal is 98.2%; with A498 renal, 91%; in the experiment on HL-60(TB) leukemia it was 100%; in the experiment with CCRF-CEM leukemia it was 102%; in the experiment with MOLT-4 leukemia it was 101%; in the experiment on SR leukemia, 116%. The growth in the experiment on RPMI-8226 leukemia was 91.9%; with OVCAR-8 ovarian, 101%; in the experiment with OVCAR-5 ovarian, 113%; with OVCAR-4 ovarian it was 97.7%; in the experiment with SK-OV-3 ovarian, 105%; with IGROV1 ovarian, 109%. Besides, the results for the growth in the experiment on OVCAR-3 ovarian and in the experiment with HS 578T breast were 110% and 98.7%, respectively.
`c1ccc(Nc2nc(-c3ccccc3)c[se]2)cc1`: the growth is 105% with SK-MEL-2 melanoma; 70.3% with EKVX NSCLC; 86.2% in the experiment with SN12C renal; 46.2% with UO-31 renal; 83.5% in the experiment with TK-10 renal; 84% in the experiment with ACHN renal. The growth was 55.7% in the experiment with CAKI-1 renal; 55.9% in the experiment with A498 renal; 102% in the experiment with HL-60(TB) leukemia; 101% with CCRF-CEM leukemia; 76.2% with MOLT-4 leukemia; 79.6% in the experiment on SR leukemia. In addition, the growth in the experiment on RPMI-8226 leukemia is 86.6%; in the experiment on OVCAR-8 ovarian, 96.3%; in the experiment with OVCAR-5 ovarian, 96.7%; in the experiment on OVCAR-4 ovarian it was 75.6%; in the experiment on SK-OV-3 ovarian, 86.4%; in the experiment on IGROV1 ovarian, 68.8%. The growth in the experiment with OVCAR-3 ovarian was 93.5%; in the experiment with HS 578T breast, 89.6%.
As to `COc1ccc(S(=O)(=O)N(Cc2ccc3c(c2)C=CC(C)(C)O3)c2ccccc2)cc1OC`, the growth was 97.1% in the experiment on SK-MEL-2 melanoma; 58.1% with EKVX NSCLC; 95.9% in the experiment with SN12C renal; 67.4% with UO-31 renal; 102% in the experiment on TK-10 renal; 61.3% in the experiment on ACHN renal. Further, the growth in the experiment on CAKI-1 renal is 61.7%; in the experiment on A498 renal it was 77.8%; with HL-60(TB) leukemia, 70.6%; in the experiment on CCRF-CEM leukemia, 72%; with MOLT-4 leukemia, 74.4%; with SR leukemia, 75.9%. Moreover, the growth was 46.2% with RPMI-8226 leukemia; 79.9% in the experiment on OVCAR-8 ovarian; 103% in the experiment with OVCAR-5 ovarian; 70.6% with OVCAR-4 ovarian; 90.7% in the experiment with SK-OV-3 ovarian; 75.6% with IGROV1 ovarian. In addition, the results for the growth with OVCAR-3 ovarian and in the experiment on HS 578T breast were 74.3% and 91.1%, respectively.
As to `COc1cc(C=C2c3ccccc3C(=O)c3ccccc32)ccc1OCCCCOc1cc2c(cc1OC)C(=O)N1CCCC1C=N2` (stereo not given), the growth with SK-MEL-2 melanoma is -79.6% (active); in the experiment on EKVX NSCLC, -49.8% (active); in the experiment with SN12C renal it was -68.6% (active); with UO-31 renal, -96% (active); in the experiment with TK-10 renal it was -70.2% (active); in the experiment with ACHN renal, -62.8% (active). Moreover, the growth is -75.5% (active) in the experiment on CAKI-1 renal; -78.6% (active) in the experiment with A498 renal; -21.3% (active) in the experiment on HL-60(TB) leukemia; -24% (active) with CCRF-CEM leukemia; -53.2% (active) with MOLT-4 leukemia; -84.7% (active) with SR leukemia. Besides, the growth in the experiment on RPMI-8226 leukemia was -10% (active); with OVCAR-8 ovarian, -30.4% (active); in the experiment with OVCAR-5 ovarian, -61.3% (active); in the experiment with OVCAR-4 ovarian it was -41.1% (active); in the experiment with SK-OV-3 ovarian, -52.4% (active); with IGROV1 ovarian it was -85% (active). Besides, the growth in the experiment with OVCAR-3 ovarian was -75.2% (active); with HS 578T breast, -25.9% (active).

The record behind these values is PubChem BioAssay (NCI).
